Source: PubChem BioAssay (Broad Institute)
Rows were chosen to be rich in hits. Some 3.1% of all compounds tested hit in one or more screens of this group.
C2C12 statin = suppressors of simvastatin-induced myotoxicity in C2C12 myotubes. 330,000 tested, 0.78% active. ATP luminescence, 48 h; scaled: DMSO 0, geranylgeraniol control 100. rescue of ATP level, % at 7.49 µM. AID 602340;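 active = mean ATP rescue above about 67%, or every replicate alone reaching that limit, limit read from the data, passing the limit was not always enough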;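 also: myotubes were challenged with 10 µM simvastatin during compound exposure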
INS-1E GSIS act = primary screen for activators of insulin secretion dependent on glucose, INS-1E cells, GLuc reporter luminescence. INS-1E GLuc reporter insulin secretion, 2-3 h. activation, % at 16.6 µM. 370,000 tested, 0.61% active. AID 743287;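 active = lowest replicate activation of at least 40%, so every replicate reaches that level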
miR-122 sensor = inhibitors of miR-122 in Huh7 cells; Huh7 miR-122 Renilla luciferase sensor, 48 h; neutral wells = 0, positive control = 100; activation (reporter increase), % at 12.5 µM; 340,000 tested, 0.3% active;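 active = mean replicate activation score at least 90 and every replicate individually at or above 90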;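 also: higher luciferase means less miR-122 activity so hits act as miR-122 inhibitors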
HIV Env fusion = HIV envelope-mediated fusion inhibition; inhibition, % at 12.3 µM; AID 651610; HeLa-JRFL Env/CEM21 cell fusion, luciferase; 360,000 tested, 1.1% active;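 active = mean replicate inhibition score of at least 50 and every replicate individually at or above 50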
EWS-Fli inh = inhibitors of EWS/Fli oncoprotein transcriptional activity; A673 NR0B1-luciferase reporter, viability-normalised; 350,000 tested, 0.67% active; inhibition, % at 12.6 µM;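 active = mean inhibition of at least 50% after viability correction, with every replicate also passing that limit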;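 also: firefly luciferase signal divided by Alamar Blue viability fluorescence both relative to DMSO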
PAX8 inh HTS = inhibitors of PAX8 transcriptional activity in RMG-I cells; RMG-I TPO-luciferase reporter, SteadyGlo, 24 h; inhibition, % at 12.6 µM; 360,000 tested, 1.2% active;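 active = mean replicate inhibition at least 60% with every replicate also reaching 60%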;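 also: luciferase light reporting Pax8 driven TPO promoter activity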
DNA binding = small molecule DNA binding by fluorescence polarization; 640 tested, 2% active; AID 720586; salmon sperm DNA acridine orange fluorescence polarization; shares compounds with EWS-Fli inh; AC35, µM (doses to about 68 µM);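 active = fitted curve reaches a 35% signal fall AC35 below twice the sample's top valid tested dose, actives reach about 48 µM in these data; inactive = the rest, including activity in the rising direction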;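 also: lower polarization ratio signals compound binding to DNA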
Each line names hits and unclear results; the compound was inactive in the other large screens (follow-up assays come after a bar, where shown).

COC(=O)[C@H]1[C@H](CO)[C@H]2Cn3c(ccc(C4=CCCCC4)c3=O)[C@@H]1N2C(=O)NC(C)C	none (no result: HIV Env fusion)
O=C1NC2C(O)C(O)C(O)C(O)C2c2cc3c(c(O)c21)OCO3 (stereo unspecified)	HIV Env fusion 118.7, EWS-Fli inh 56.3, PAX8 inh HTS 105.0 (no result: C2C12 statin, miR-122 sensor)
C[C@@H]1O[C@@H](O[C@H]2C[C@@H](O)[C@]3(CO)[C@H]4[C@H](O)C[C@]5(C)[C@@H](C6=CC(=O)OC6)CC[C@]5(O)[C@@H]4CC[C@]3(O)C2)[C@H](O)[C@H](O)[C@H]1O	none (no result: INS-1E GSIS act, HIV Env fusion, EWS-Fli inh, PAX8 inh HTS)
CCN(CC)C(=O)c1ccc(N(Cc2ccccc2)S(C)(=O)=O)cc1	none
CN1C2CCC1/C(=C/c1ccccn1)C(=O)/C2=C\c1ccccn1	HIV Env fusion 60, EWS-Fli inh 80, PAX8 inh HTS 107 (no result: C2C12 statin) | DNA binding inactive
O=C1NC2C(=CC(O)C(O)C2O)c2cc3c(cc21)OCO3 (stereo unspecified)	HIV Env fusion 100, EWS-Fli inh 56, PAX8 inh HTS 123 (no result: C2C12 statin) | DNA binding inactive
CCCC#Cc1ccc([C@H]2[C@H]3CN(C(=O)Cc4ccccn4)CCCCN3[C@H]2CO)cc1	none (no result: C2C12 statin, HIV Env fusion)
O=C(Cc1cccnc1)N1CCCCN2[C@@H](CO)[C@H](c3ccc(/C=C/c4ccccc4)cc3)[C@@H]2C1	none (no result: C2C12 statin, HIV Env fusion)
CCC1C(c2cc(OC)c(OC)c(OC)c2)c2cc3c(cc2OC1N1CCCC1)OCO3 (stereo unspecified)	EWS-Fli inh 55.9 (no result: C2C12 statin, miR-122 sensor, PAX8 inh HTS)
COc1ccc(-c2ccc([C@@H]3[C@H]4CN(C(=O)Cc5ccncc5)CCCCN4[C@H]3CO)cc2)cc1	none (no result: HIV Env fusion)
CC(=O)OC1CC(OC2C(O)CC(OC3C(O)CC(OC4CCC5(C)C(CCC6C5CCC5(C)C(C7=CC(=O)OC7)C(O)CC65O)C4)OC3C)OC2C)OC(C)C1OC1OC(CO)C(O)C(O)C1O (stereo unspecified)	HIV Env fusion 85.5, EWS-Fli inh 63.5, PAX8 inh HTS 104.4 (no result: C2C12 statin) | DNA binding inactive
CN(C)C(=O)[C@@H]1[C@@H](CO)[C@@H]2Cn3c(cccc3=O)[C@H]1N2CC1CC1	none (no result: HIV Env fusion, PAX8 inh HTS)
O=C(Cc1ccccn1)N1CCCCN2[C@H](CO)[C@H](c3ccc(-c4ccc(F)cc4)cc3)[C@H]2C1	none (no result: C2C12 statin, HIV Env fusion)
O=C(C1CC1)N1C[C@@H]2N[C@H](C1)[C@@H]2c1ccc(-c2ccncc2)cc1	EWS-Fli inh 80, PAX8 inh HTS 85 (no result: C2C12 statin, miR-122 sensor, HIV Env fusion)
CC/C=C/CC(=O)N[C@@H](c1ccccc1)[C@@H](O)C(=O)O[C@H]1C[C@@]2(O)[C@@H](OC(=O)c3ccccc3)C3[C@](C)(C(=O)[C@H](OC(C)=O)C(=C1C)C2(C)C)[C@@H](O)C[C@H]1OC[C@@]31OC(C)=O (stereo partly specified)	none (no result: INS-1E GSIS act, HIV Env fusion, PAX8 inh HTS)
Cc1cccc(S(=O)(=O)N2[C@@H]3Cn4c(ccc(-c5ccccc5)c4=O)[C@H]2[C@@H](C(=O)O)[C@@H]3CO)c1	none (no result: HIV Env fusion)
O=C1NC(=O)N(Cc2ccc(F)cc2)C(=O)/C1=C\C=C\c1ccco1	EWS-Fli inh 54.8 (no result: C2C12 statin) | DNA binding inactive
CC(=O)OC1CC2(O)C3CCC4CC(O)CCC4(C)C3CCC2(C)C1C1=CC(=O)OC1 (stereo unspecified)	HIV Env fusion 102.2, EWS-Fli inh 63.0 (no result: C2C12 statin, PAX8 inh HTS) | DNA binding inactive
C[C@]12CCC3C(CCC4=CC(O)CC[C@@]43/C=N/O)C1(O)CCC2C1=CC(=O)OC1 (stereo partly specified)	HIV Env fusion 93.0, EWS-Fli inh 68.9, PAX8 inh HTS 109.2 (no result: C2C12 statin, miR-122 sensor) | DNA binding inactive
